# A selection: hits, their analogues and other compounds. The true share with any hit is near 3.4%.
# Env fusion inh = HIV envelope-mediated fusion inhibition; HeLa-JRFL Env/CEM21 cell fusion, luciferase; inhibition, % at 12.3 µM; 360,000 tested, 1.1% active;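 active means mean replicate inhibition score of at least 50 and every replicate individually at or above 50; inconclusive means only one of the two criteria met; inactive means mean below 50 and not all replicates reaching 50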
# MITF act = increases MITF-driven TRPM1 promoter luciferase signal | SK-MEL-5 TRPM1-promoter luciferase, 24 h; % of positive control, neutral wells = 0 | activation, % at 12.5 µM | 300,000 tested, 0.75% active | AID 588334;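 active means mean activation of at least 80% with every replicate also reaching 80%; inconclusive means mean reaches 80% but some replicate falls short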
# miR-122 sensor = blocks miR-122 activity in Huh7 sensor cells. AID 602342. Huh7 miR-122 Renilla luciferase sensor, 48 h; neutral wells = 0, positive control = 100. activation (reporter increase), % at 12.5 µM. 340,000 tested, 0.3% active;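 active means mean replicate activation score at least 90 and every replicate individually at or above 90; inconclusive means only one of the two criteria met; inactive means neither criterion met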;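 further: higher luciferase means less miR-122 activity so hits act as miR-122 inhibitors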
# esBAF inh = blocks esBAF chromatin remodeling in mouse ES cells; reporter increase, % at 12.5 µM; 350,000 tested, 2% active; Bmi1-luciferase knock-in reporter, 24 h; 100% = twice the neutral-well signal; in the data active means activation above about 40%; inconclusive means no clear call, values can overlap the other calls;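 further: a rise in the Bmi1 reporter signal indicates esBAF inhibition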
# Wnt act = Wnt/beta-catenin pathway activation | activation, % at 9.35 µM | Wnt/beta-catenin reporter cell assay, activator, plate reader | 300,000 tested, 1.2% active; in the data active means activation above about 30%, passing the limit was not always enough; inconclusive means no clear call, values can overlap the other calls
# Hits are given with their value; - = inactive; ? = inconclusive; . = no result shown; [ ] = remark or other dose.
SMILES,Env fusion inh,MITF act,miR-122 sensor,esBAF inh,Wnt act
CCOC(=O)c1cc2nc(-c3ccccc3)cc(C)n2n1,-,.,.,-,-
CCCC#Cc1ccc2c(c1)COc1c3ccccc3nn1-2,-,-,-,-,?
COc1ccc(CN2C[C@H](C)[C@@H](OC)CN(C)C(=O)c3cc(NC(=O)C4CC4)ccc3OC[C@@H]2C)cc1,-,.,.,-,.
O=C(NNC(=S)NC1CCCCC1)c1ccc2c(c1)OCO2,-,-,106,.,-
O=C(Nc1ccc(Br)cc1)Nc1ccccc1Cl,-,82,.,?,31
O=C(C1CCCC1)N1[C@@H]2CN(S(=O)(=O)c3ccccc3)c3ccccc3[C@@H]2[C@@H]1CO,.,.,-,-,.
C[C@@H]1CCCCO[C@@H](CN(C)C(=O)Cc2ccccc2)[C@H](C)CN([C@@H](C)CO)C(=O)c2cc(NC(=O)Nc3ccccc3)ccc2O1,-,.,-,-,.
COc1ccc(-c2ccc3ccccc3n2)cc1OC,-,100,.,.,31
Cc1ccc(C(=O)Nc2ccc(N3CCCC3)cc2)cc1,-,-,-,43.9,-
Cn1cccc1C(=O)NCCc1ccccc1,-,-,-,-,-
O=C(CC(=O)c1ccccn1)c1ccccc1,-,-,.,.,50
COc1cc2ccccc2cc1C(=O)Nc1ccc(O)cc1,-,.,-,?,52.7
CC(Oc1ccc(Cl)cc1Cl)c1nc(-c2ccccn2)no1 (centres undefined),.,131,-,103,.
CCn1c(SCC(=O)c2ccc(O)c(O)c2)nnc1-c1ccccc1,.,-,-,45,.
CCCOc1ccc(-c2c(=O)n(O)c3ccccc3[n+]2[O-])cc1,-,.,-,50,-
CCCCSc1nnc(-c2c[nH]c3ccccc23)n1C,-,-,.,72,32
O=C(c1cc(-c2cccc(Cl)c2)on1)N1CCN(c2ccccc2)CC1,-,-,.,-,-
Cc1csc(NC(=O)CSc2nc3sc(C)c(C)c3c(=O)[nH]2)n1,-,.,-,-,-
Cc1cccc(-c2cnn(-c3ccccc3)c2N)c1,-,?,.,56,-
C[C@H]1CN([C@@H](C)CO)C(=O)Cc2cc(NC(=O)C3CCCCC3)ccc2O[C@@H]1CN(C)S(=O)(=O)c1cccs1,-,.,-,-,.
CCc1cccc(NC(=O)C2CCN(S(=O)(=O)c3ccc4c(c3)CC(C)N4C(C)=O)CC2)c1 (centres undefined),68,-,-,-,-
Cc1ccc(NC(=O)Nc2cccs2)c(Cl)c1,-,-,-,.,55
COc1ccc(C(=O)Nc2cc(Cl)ccc2OC(=O)c2ccc(OC)cc2)cc1,.,-,-,69.2,.
Clc1cc(Cl)c2nc(N3CCOCC3)sc2c1,-,.,-,61,42
CCNC(=S)Nc1cccc(S(=O)(=O)Nc2ccccc2OC)c1,-,-,-,-,33
SMILES,Env fusion inh,MITF act,miR-122 sensor,esBAF inh,Wnt act
CCN(CC)c1ccc(C(=O)NNC(=O)CCl)cc1,-,-,-,-,-
Cc1oc2c(c1C(=O)c1ccccc1)C(=O)C(=O)c1ccccc1-2,.,-,-,?,.
COc1ccc(NC(=O)c2cc(C)on2)cc1OC,-,-,-,-,.
COc1ccccc1CNC(=O)C[C@@H]1C[C@@H]2c3cc(NS(=O)(=O)c4ccc(F)cc4)ccc3O[C@@H]2[C@@H](CO)O1,-,.,-,-,.
Cc1cc(Oc2ccc(C#N)cc2)nc(NCc2ccccc2)n1,60.6,-,-,-,-
O=S(=O)(/N=C(/Nc1nc2ccccc2s1)c1ccccc1)c1ccc(F)cc1,-,-,-,50,-
O=C(CN(C(=O)c1csnn1)c1ccc(F)cc1)NCc1ccc2c(c1)OCO2,-,.,.,50,-
N#C[C@@H]1[C@H](c2ccccc2)[C@H](CO)N1C(=O)CCN1CCCCC1,.,.,.,-,.
O=[N+]([O-])c1ccc(O)c(/C=N/Nc2ccccc2Cl)c1,-,-,-,47,?
O=C(O)c1ccc(COc2ccc(/C=N/NC(=O)c3cccs3)cc2)cc1,.,-,-,-,-
Cn1c(SCc2ccccc2)nnc1-c1c[nH]c2ccccc12,-,.,.,81,-
COc1cccc(-c2nc3ccccc3s2)c1,.,-,-,.,.
COc1ccc(S(=O)(=O)N2C[C@@H](O)COC[C@H]3O[C@H](CC(=O)NCCCN4CCOCC4)CC[C@@H]32)cc1,.,.,-,-,.
Cc1ccc(C2CCN(C(=O)Nc3ccccc3)C2)cc1 (centres undefined),.,?,-,53.2,.
Cc1cc(OCc2cc(C(=O)N3CCN(CC4CC4)CC3)no2)cc(C)c1Cl,-,-,-,-,-
Cc1nc(C(C)NC(=O)c2cc(COc3ccc(C)c(C)c3)on2)c(C)s1 (centres undefined),-,-,-,73,-
Cc1ccc(NC(=O)C(=O)c2c[nH]c3ccccc23)cc1,-,.,.,-,63.9
CC(C)c1ccccc1-n1c(SCC(=O)N2CCc3ccccc3C2)nc2ccccc2c1=O,60,-,.,.,-
CCCn1nnc(NC(=S)NC(=O)c2ccc(-c3ccc(Br)cc3)o2)n1,-,.,-,-,-
COc1ccc(NC(=O)c2ccc(C)cc2)cc1,-,-,-,-,-
CCCCN1C(=O)C(=O)N(CC(=O)c2ccc3c(c2)OCO3)C1=O,-,-,-,-,-
O=C(c1ccc2c(c1)OCO2)N1C[C@H]2[C@@H](c3ccccc31)[C@H](CO)N2Cc1cccnc1,.,.,-,-,.
O=C(Nc1ccccc1F)Nc1ccccc1N1CCCCC1,-,-,-,-,47
COC(=O)/C(=C\c1ccc(O)cc1)c1nc2ccccc2[nH]1,-,-,.,.,-
C[C@H](CO)N1C[C@H](C)[C@H](CN(C)C(=O)[C@@H](Cc2ccccc2)N(C)C)OCc2ccccc2-c2ccccc2C1=O,-,.,.,-,.
O=C(Nc1ccc(-c2nc3cc(NC(=O)c4cccs4)ccc3o2)cc1)c1cccs1,-,-,-,-,.
CC1Sc2n(c3ccccc3[n+]2C)N=C1c1ccccc1 (centres undefined),60.4,-,.,.,-
O=C1c2oc3ccccc3c(=O)c2C(c2cccc(Br)c2)N1Cc1ccco1 (centres undefined),55,-,.,.,.

# From PubChem BioAssay
